In ChEMBL document CHEMBL1157539, “Thousands of chemical starting points for antimalarial lead identification” (Nature, 2010) one finds Inhibition data, which are given here for 29 molecules.

Holding throughout (format): functional
For assay [1], the system named is Plasmodium falciparum. Put plainly: GSK_TCMDC: Inhibition of Plasmodium falciparum 3D7 in whole red blood cells, using parasite LDH activity as an index of growth. Test compounds present at 2uM.
Assay [2] concerns Plasmodium falciparum. Put plainly: GSK_TCMDC: Inhibition of Plasmodium falciparum Dd2 in whole red blood cells, using parasite LDH activity as an index of growth. Test compounds present at 2uM.
For another assay, the system named is HepG2. Put plainly: GSK_TCMDC: Percent inhibition of human HepG2 cell line. Test compounds present at 10uM.

Usually Inhibition stands for the share of the control response that was lost under treatment. A lower Inhibition goes with little suppression. Turning to `COc1ccc2nccc([C@@H](O)CN3CCC(NCCOc4ccccc4C#N)CC3)c2c1.O=C(O)C(=O)O`, the Inhibition in the assay with Plasmodium falciparum [1] turned out to be 100%; in the assay with Plasmodium falciparum [2], 99%; in the assay on HepG2, 10%.

Take `Cc1ccc2c(=NN=Cc3ccc(N(C)C)cc3)cc(C)[nH]c2c1`: the results for the Inhibition in the assay with Plasmodium falciparum [1], with Plasmodium falciparum [2] and with HepG2 were 99%, 46% and 0%, respectively.

On to `Cc1cc(-c2ccc(CNCc3ccc(F)cc3)cc2)ccc1S(=O)(=O)NCCN1CCCC1.O=C(O)C(F)(F)F`, for which the Inhibition in the assay on Plasmodium falciparum [1] worked out at 100%; with Plasmodium falciparum [2] it was 41%; in the assay on HepG2, 95%.

Turning to `CN1CCC(OC(=O)c2cc3cc(-c4ccccc4)ccc3n2S(=O)(=O)c2ccccc2)CC1.Cl`, the results for the Inhibition with Plasmodium falciparum [1], in the assay on Plasmodium falciparum [2] and in the assay on HepG2 were 88%, 10% and 31%, respectively.

For the molecule `CCCCCN1CCC(NS(=O)(=O)c2cccc(C(=O)Nc3cccc(C(F)(F)F)c3)c2)C1.O=C(O)C(F)(F)F` (configuration not stated), the Inhibition in the assay with Plasmodium falciparum [1] is 86%; in the assay on Plasmodium falciparum [2], 17%; with HepG2, 25%.

As to `CC(=O)Nc1nc(C(=O)Nc2ccc(-c3cccc(-c4nc5cc(C(F)(F)F)ccc5[nH]4)c3)cc2)cs1`, the Inhibition is recorded as 100% in the assay with Plasmodium falciparum [1], 97% with Plasmodium falciparum [2] and 79% in the assay with HepG2.

As to `Br.CC1(C)NC(N)=NC(=N)N1OCCCc1c(Cl)cccc1Cl`, the figures for the Inhibition in the assay with Plasmodium falciparum [1], in the assay on Plasmodium falciparum [2] and in the assay with HepG2 were 95%, 97% and 71%, respectively.

As for `COc1ccc(NC(=O)/C=C/c2cc(F)cc(C(F)(F)F)c2)cc1OCCN(C(C)C)C(C)C.O=C(O)C(F)(F)F`, the Inhibition in the assay with Plasmodium falciparum [1] turned out to be 97%; with Plasmodium falciparum [2], 21%; with HepG2, 18%.

On to `COc1ccc(CNCCc2cccs2)cc1-c1ccc(OC)c(S(=O)(=O)NCCN2CCCC2)c1.O=C(O)C(F)(F)F`, for which the Inhibition worked out at 96% with Plasmodium falciparum [1], 19% in the assay on Plasmodium falciparum [2] and 16% with HepG2.

Regarding `O=C(NC1CCN(Cc2ccc(F)cc2)CC1)c1ccc(-c2cccc(C(F)(F)F)c2)s1.O=C(O)C(F)(F)F`, the values for the Inhibition in the assay on Plasmodium falciparum [1], with Plasmodium falciparum [2] and in the assay on HepG2 were 83%, 11% and 88%, respectively.

Turning to `O=C(/C=C/c1ccc(Cl)cc1)NCCCCCN1CCN(C(=O)C=Cc2ccc(Cl)c(Cl)c2)CC1.O=C(O)C(F)(F)F`, the Inhibition in the assay with Plasmodium falciparum [1] worked out at 92%; with Plasmodium falciparum [2], 0%; with HepG2, 30%.

For the molecule `O=C(CN1CCCC1)Nc1cccc(C(=O)Nc2cccc(C(F)(F)F)c2)c1`, the figures for the Inhibition in the assay on Plasmodium falciparum [1], in the assay with Plasmodium falciparum [2] and in the assay on HepG2 were 95%, 83% and 9%, respectively.

With `COc1ccc(C(=O)CC(=O)c2ccc(OC)cc2OC)c(OC)c1`, the results for the Inhibition in the assay with Plasmodium falciparum [1], in the assay with Plasmodium falciparum [2] and in the assay with HepG2 were 98%, 0% and 1%, respectively.

With `CN1CCN(c2ccnc3ccc(NC(=O)Nc4ccc5c(c4)CCC5=O)cc23)CC1`, the Inhibition with Plasmodium falciparum [1] came to 100%; in the assay with Plasmodium falciparum [2], 67%; with HepG2 it was 8%.

For `O=C(Nc1cccc(-c2nn3ccccc3c2-c2ccnc(Nc3ccccc3)n2)c1)c1c(F)cccc1F`, the Inhibition in the assay on Plasmodium falciparum [1] amounted to 98%; with Plasmodium falciparum [2] it was 98%; with HepG2 it was 69%.

In the case of `COc1ccc(O)c(Cc2cnc3nc(N)[nH]c(=O)c3c2C)c1.CS(=O)(=O)O`, the Inhibition in the assay with Plasmodium falciparum [1] is given as 96%; with Plasmodium falciparum [2], 6%; in the assay on HepG2, 30%.

As to `Br.CCCc1cccc(OC)c1OCCCON1C(N)=NC(N)=NC1(C)C`, the Inhibition in the assay with Plasmodium falciparum [1] amounted to 94%; with Plasmodium falciparum [2] it was 97%; in the assay with HepG2, 65%.

Turning to `Cc1nnc2c(NC(=O)NC3CCCC3)cc3ccc(-c4cccc(CN5CCN(C)CC5)c4)cc3n12`, the Inhibition worked out at 91% with Plasmodium falciparum [1], 68% in the assay on Plasmodium falciparum [2] and 54% with HepG2.

As to `COc1ccc(-c2cccc(NC(=O)c3ccc(Cl)cc3)c2)cc1CN1CCCC1.O=C(O)C(F)(F)F`, the Inhibition amounted to 97% in the assay with Plasmodium falciparum [1], 52% with Plasmodium falciparum [2] and 55% in the assay with HepG2.

Take `CCc1sc(N2CCC(C)CC2)nc1C(=O)Nc1ccc(F)cc1C(F)(F)F`: the figures for the Inhibition in the assay on Plasmodium falciparum [1], in the assay on Plasmodium falciparum [2] and in the assay on HepG2 were 94%, 65% and 1%, respectively.

For `CCOC(=O)c1ccc(OCc2ccc(-c3ccccc3)cc2)cc1`, the Inhibition in the assay on Plasmodium falciparum [1] worked out at 96%; in the assay on Plasmodium falciparum [2] it was 0%; with HepG2, 18%.

`C=CCC1OC(=O)c2cc(OC)cc(OC)c21` (configuration not stated): the figures for the Inhibition with Plasmodium falciparum [1], in the assay on Plasmodium falciparum [2] and in the assay with HepG2 were 95%, 100% and 100%, respectively.

Turning to `COc1ccc(CNc2nc(NCCc3ccccc3)c3cc(OC)c(OC)cc3n2)cc1OC`, the Inhibition was determined as 100% in the assay on Plasmodium falciparum [1], 100% in the assay with Plasmodium falciparum [2] and 48% with HepG2.

In the case of `COc1ccc2nccc([C@@H](O)CN3CCC(NCCOc4ccc(F)cc4F)CC3)c2c1.O=C(O)C(=O)O`, the Inhibition with Plasmodium falciparum [1] is 100%; with Plasmodium falciparum [2] it was 68%; in the assay with HepG2 it was 13%.

For the molecule `O=C1NC(=O)C(c2ccc(Cl)cc2)=C1Nc1cccc(S(=O)(=O)C(F)(F)F)c1`, the figures for the Inhibition in the assay with Plasmodium falciparum [1], in the assay on Plasmodium falciparum [2] and in the assay with HepG2 were 99%, 51% and 1%, respectively.

Consider `Br.CCN(CC)CCn1c(=N)n(CC(=O)c2ccc(-c3ccccc3)cc2)c2ccccc21`, for which the values for the Inhibition in the assay with Plasmodium falciparum [1], with Plasmodium falciparum [2] and in the assay with HepG2 were 83%, 38% and 32%, respectively.

Turning to `CCc1c(CCNCCCCCCNCCc2ccc3c(c2C)OCO3)ccc2c1OCO2.Cl`, the values for the Inhibition with Plasmodium falciparum [1], with Plasmodium falciparum [2] and with HepG2 were 100%, 7% and 59%, respectively.

`Cc1cc(N2CCN(C3CCCCC3)CC2)nc2cccc(O)c12`: the Inhibition in the assay on Plasmodium falciparum [1] came to 100%; with Plasmodium falciparum [2], 37%; in the assay with HepG2, 12%.

In the case of `CNc1ccc(CNCc2ccc(-c3ccc(-c4nc5cc(C(F)(F)F)ccc5[nH]4)s3)cc2)cc1.O=C(O)C(F)(F)F`, the Inhibition with Plasmodium falciparum [1] amounted to 100%; in the assay with Plasmodium falciparum [2], 97%; in the assay with HepG2, 44%.
